In PubChem BioAssay:
Several values for one entry are separate records, joined by “and”; a condition that tells them apart may be missing. Equal values may be shown once. Records with an inconclusive call do not appear. Activity calls are given as the source filed them.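 How the source made its calls, unless noted: active means thallium flux through the channel raised or lowered by more than 3 SD from vehicle-only wells, actives on both sides; inactive means the rest.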

What was measured:
[1] = molecular target: NAD(+) hydrolase SARM1 (Homo sapiens) (UniProt Q6SZW1); assay: blocking NAD cleavage by SARM1 SAM-TIR – cell lysate, NAD-Glo luminescence (AID 1508614;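 active means compound whose remaining NAD level is above about 45 nM, limit read from the data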); conditions: SAM-TIR HEK293T lysate NADase, at 1 µM, stronger effect = higher value
[2] = molecular target: Mitogen-activated protein kinase 7 (Homo sapiens) (UniProt Q13164); assay: Gal4-ERK5 driven luciferase induction – cell-based, HTS, primary screen (AID 1508626;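 active means luciferase signal above three times the same-plate solvent-only control wells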;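 further: luciferase driven by Gal4-ERK5 fusion binding five Gal4 sites before minimal TATA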); conditions: HeLa Gal4-ERK5 transactivation, 18 h, at 5 µM, stronger effect = higher value
[3] = galactose survival enhancers in mitochondrial complex I cybrids – cell-based, galactose medium, ATP luminescence, primary screen (AID 1645843;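 active means z-score of at least 1.8 in each of two replicates, scored against plate mean and spread of sample wells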;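 further: positive z means more ATP and so rescue of galactose-driven cybrid death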); conditions: complex I mutant cybrid cells, 72 h, stronger effect = higher value
F380Y = assay: BK channel mutant inhibitors and activators – cell-based, U2OS BacMam, thallium flux, beta subunits, selectivity assay, profiling panel (AID 1259406); conditions: U2OS BacMam BK variants, at 30 µM;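 further: initial slope of Thallos dye fluorescence rise after thallium is added; log ratio against the mean of 0.3% DMSO vehicle wells on the same plate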
F380Y/beta1 = assay: as above; conditions: U2OS BacMam BK variants, at 30 µM
F380Y/beta2Delta = assay: as above; conditions: U2OS BacMam BK variants, at 30 µM
F380Y/beta4 = assay: as above; conditions: U2OS BacMam BK variants, at 30 µM
[4] = molecular target: Calcium-activated potassium channel subunit alpha-1 (Homo sapiens) + Leucine-rich repeat-containing protein 26 (Homo sapiens) (UniProt Q12791+Q2I0M4); assay: as above; conditions: U2OS BacMam BK variants, F380Y/Slo1WT/gamma1, at 30 µM
R275C = assay: as above; conditions: U2OS BacMam BK variants, at 30 µM
R275C/beta1 = assay: as above; conditions: U2OS BacMam BK variants, at 30 µM
R275C/beta2Delta = assay: as above; conditions: U2OS BacMam BK variants, at 30 µM
R275C/beta4 = assay: as above; conditions: U2OS BacMam BK variants, at 30 µM
R275C/Slo1WT/beta2 = assay: as above; conditions: U2OS BacMam BK variants, at 30 µM
[5] = compounds altering viability of human ES cells (AID 493140; call rule not given here;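 further: cells exposed to compounds for four days before counting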); conditions: human embryonic stem cell survival screen; stronger effect = higher value
[6] = signal quenchers or enhancers, Cy5 substrate/SSB – biochemical, NIH Clinical Collection, E. coli SSB, artefact control for HCV NS3 helicase inhibitor project (AID 743268; call rule not given here); conditions: Cy5-oligo bound E. coli SSB, fluorescence interference
[7] = test system: Hepatitis C virus NS3 helicase; assay: blockers of NS3h binding to DNA – biochemical, fluorescence polarization, NIH Clinical Collection, primary screen (AID 743270; call rule not given here); conditions: NS3 helicase binding to Cy5-dT15 DNA, stronger effect = higher value, concentration not given here
[8] = molecular target: Single-stranded DNA-binding protein (Escherichia coli (strain K12)) (UniProt P0AGE0); assay: SSB-ssDNA binding inhibitors – biochemical, fluorescence polarization, NIH Clinical Collection, counter-screen for HCV NS3 helicase inhibitor project (AID 743271; in the data active means inhibition above about 28%); conditions: E. coli SSB-DNA binding, stronger effect = higher value, concentration not given here
[9] = compounds distorting NS3 helicase fluorescence signal – biochemical, NIH Clinical Collection, artefact control for HCV NS3 helicase inhibitor project (AID 743272; call rule not given here;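 further: HCV NS3 helicase with a Cy5 labelled single stranded DNA probe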); conditions: fluorescence interference counterscreen, HCV NS3 helicase assay; stronger effect = lower value
[10] = Wnt pathway potentiators raising nuclear beta-catenin – imaging, WNT3A-conditioned medium, mouse C2C12, NPC library, primary screen (AID 1117326; in the data active means nuclear beta-catenin stimulation mostly above about 4.2%, no sharp cut-off; inactive means mostly below about 10%); conditions: stronger effect = higher value
[11] = stimulators of insulin release from INS-1E, primary screen, cell-based, 5 mM glucose, NPC library (AID 1117329;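 active means compound raises insulin release from rat beta cells at 5 mM glucose, no numeric limit stated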); conditions: rat INS-1E insulin secretion, at 10 µM, stronger effect = higher value
[12] = growth inhibition of GSK3B-pretreated HCT116 cells – cell-based, CellTiter-Glo, 0.2 to 20 µM (AID 1117336;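 active means compounds lowering colon cancer cell viability after pretreatment blocking the GSK3B kinase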); conditions: HCT116 viability after GSK3B inhibitor, at 20 µM, stronger effect = higher value
[13] = inhibition of endothelial tube formation, primary screen, imaging, VEGF stimulated, CD31 staining, tube area, NPC library (AID 1117340;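 active means compound that reduces growth-factor-driven endothelial tube area in a mixed cell culture, no cutoff stated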); conditions: VEGF-stimulated ADSC/ECFC co-culture, at 10 µM, stronger effect = higher value
[14] = GLP1 release stimulators, primary, NCI-H716, NPC library (AID 1117341;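 active means compound raises GLP1 secretion from the human gut endocrine cells, with no numeric limit stated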); conditions: NCI-H716 cells, at 10 µM, stronger effect = higher value
[15] = HCT116 colon cancer cell growth inhibition, primary screen, CellTiter-Glo luminescence, NPC library (AID 1117342;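 active means compounds that lower survival of HCT116 colon cancer cells in the luminescence readout, no numeric limit stated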); conditions: at 20 µM (top of the series)
[16] = reduced SW480 viability measured with CellTiter-Glo, NPC library, primary (AID 1117343;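 active means compounds that lower viability of the colon cancer cells in the luminescence readout, with no numeric limit stated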); conditions: CellTiter-Glo luminescence; at 20 µM (top of the series)
[17] = NPC library primary testing for decreased DLD-1 cell viability via CellTiter-Glo (AID 1117346;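 active means compounds that lower survival of DLD-1 colon cancer cells in the luminescence readout, no cutoff given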); conditions: DLD-1 viability, CellTiter-Glo luminescence; at 20 µM (top of the series)
[18] = molecular target: 6-phosphogluconate dehydrogenase, decarboxylating (Homo sapiens) (UniProt P52209); assay: inhibition of human phosphogluconate dehydrogenase – biochemical, recombinant enzyme, NADPH absorbance, primary screen (AID 1159550;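 active means at least 20% inhibition of 6-phosphogluconate dehydrogenase activity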); conditions: recombinant 6PGD, NADPH absorbance 341 nm; at 10 µM; stronger effect = higher value
[19] = viability loss in pontine glioma line – cell-based, SU-DIPG-XVII, MIPE5.0, CellTiter-Glo, qHTS, dose response (AID 1347060; cut-off not given, nearly all actives have AC50 up to about 26 µM); conditions: CellTiter-Glo ATP luminescence
[20] = viability loss in pontine glioma line – cell-based, SU-DIPG-XIII, MIPE4.0, CellTiter-Glo, qHTS, dose response (AID 1347061; cut-off not given, nearly all actives have AC50 up to about 37 µM;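 further: cells exposed to compound for 48 hours before readout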); conditions: CellTiter-Glo ATP luminescence
[21] = viability loss in pontine glioma line – cell-based, JHH-DIPG-1, MIPE4.0, CellTiter-Glo, qHTS, dose response (AID 1347062; cut-off not given, nearly all actives have AC50 up to about 27 µM); conditions: JHH-DIPG-1 viability, CellTiter-Glo ATP luminescence
[22] = viability loss in pontine glioma line – cell-based, SU-DIPG-XIII, MIPE5.0, CellTiter-Glo, qHTS, dose response (AID 1347064; cut-off not given, nearly all actives have AC50 up to about 23 µM); conditions: CellTiter-Glo ATP luminescence
[23] = JHH-DIPG-1 glioma cell viability, MIPE5.0 library, CellTiter-Glo luminescence, qHTS (AID 1347067; cut-off not given, nearly all actives have AC50 up to about 26 µM;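 further: cells exposed to compound for 48 hours before readout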); conditions: JHH-DIPG-1 glioma viability, CellTiter-Glo ATP luminescence
[24] = viability loss with induced miR-34 in A549 – imaging, A549 dox-inducible miR-34, nuclei and caspase counts, primary screen (AID 1347080;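 active means compounds whose cell count with miR-34 switched on is under 0.7 times the count with it off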); conditions: A549 miR-34 inducible, Hoechst nuclei count, 48 h
[25] = MELAS cybrid and Rieske KO viability enhancers – cell-based, MELAS cybrids, Rieske KO mouse fibroblasts, CellTiter-Glo, primary screen (AID 1508586;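 active means mean z-score across replicates of 1.96 or higher in either the MELAS or the Rieske mutant cell line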;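 further: z relative to plate mean and SD of compound and empty wells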); conditions: low glucose

Calcium-activated potassium channel subunit alpha-1 (Homo sapiens) + Leucine-rich repeat-containing protein 26 (Homo sapiens), sequence (Q2I0M4 whole entry, looked up, one chain of several): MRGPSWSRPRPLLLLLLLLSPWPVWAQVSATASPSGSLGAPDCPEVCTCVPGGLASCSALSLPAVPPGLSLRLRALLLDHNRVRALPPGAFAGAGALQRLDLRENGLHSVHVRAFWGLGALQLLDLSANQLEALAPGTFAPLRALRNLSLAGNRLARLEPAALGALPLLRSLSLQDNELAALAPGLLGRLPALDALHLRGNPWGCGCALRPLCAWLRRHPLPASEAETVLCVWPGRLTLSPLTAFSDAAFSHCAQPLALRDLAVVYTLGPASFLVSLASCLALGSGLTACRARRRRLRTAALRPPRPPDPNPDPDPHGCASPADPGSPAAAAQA
NAD(+) hydrolase SARM1 (Homo sapiens), sequence (Q6SZW1 whole entry, looked up, the tested form may be a part): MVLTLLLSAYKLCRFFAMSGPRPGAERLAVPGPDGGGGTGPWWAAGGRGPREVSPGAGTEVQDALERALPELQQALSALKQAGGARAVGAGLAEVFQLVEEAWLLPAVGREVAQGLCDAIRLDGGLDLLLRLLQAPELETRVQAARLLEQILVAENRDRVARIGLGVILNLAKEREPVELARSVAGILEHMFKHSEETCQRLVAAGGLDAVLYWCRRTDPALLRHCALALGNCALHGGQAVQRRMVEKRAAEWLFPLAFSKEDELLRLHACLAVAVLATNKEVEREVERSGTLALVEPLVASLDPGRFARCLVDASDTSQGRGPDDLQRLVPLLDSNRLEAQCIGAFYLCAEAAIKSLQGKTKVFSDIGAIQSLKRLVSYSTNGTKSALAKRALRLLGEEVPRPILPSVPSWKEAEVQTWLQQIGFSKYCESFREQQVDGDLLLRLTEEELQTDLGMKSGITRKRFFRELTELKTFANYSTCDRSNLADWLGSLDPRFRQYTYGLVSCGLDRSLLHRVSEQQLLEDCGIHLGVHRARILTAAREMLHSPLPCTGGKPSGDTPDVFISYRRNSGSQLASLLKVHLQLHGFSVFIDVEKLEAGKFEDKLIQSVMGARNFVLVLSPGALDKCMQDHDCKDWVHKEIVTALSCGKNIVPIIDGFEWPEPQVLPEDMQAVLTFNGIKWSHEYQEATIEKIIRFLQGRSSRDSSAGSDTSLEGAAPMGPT
Mitogen-activated protein kinase 7 (Homo sapiens), sequence (Q13164 whole entry, looked up, the tested form may be a part): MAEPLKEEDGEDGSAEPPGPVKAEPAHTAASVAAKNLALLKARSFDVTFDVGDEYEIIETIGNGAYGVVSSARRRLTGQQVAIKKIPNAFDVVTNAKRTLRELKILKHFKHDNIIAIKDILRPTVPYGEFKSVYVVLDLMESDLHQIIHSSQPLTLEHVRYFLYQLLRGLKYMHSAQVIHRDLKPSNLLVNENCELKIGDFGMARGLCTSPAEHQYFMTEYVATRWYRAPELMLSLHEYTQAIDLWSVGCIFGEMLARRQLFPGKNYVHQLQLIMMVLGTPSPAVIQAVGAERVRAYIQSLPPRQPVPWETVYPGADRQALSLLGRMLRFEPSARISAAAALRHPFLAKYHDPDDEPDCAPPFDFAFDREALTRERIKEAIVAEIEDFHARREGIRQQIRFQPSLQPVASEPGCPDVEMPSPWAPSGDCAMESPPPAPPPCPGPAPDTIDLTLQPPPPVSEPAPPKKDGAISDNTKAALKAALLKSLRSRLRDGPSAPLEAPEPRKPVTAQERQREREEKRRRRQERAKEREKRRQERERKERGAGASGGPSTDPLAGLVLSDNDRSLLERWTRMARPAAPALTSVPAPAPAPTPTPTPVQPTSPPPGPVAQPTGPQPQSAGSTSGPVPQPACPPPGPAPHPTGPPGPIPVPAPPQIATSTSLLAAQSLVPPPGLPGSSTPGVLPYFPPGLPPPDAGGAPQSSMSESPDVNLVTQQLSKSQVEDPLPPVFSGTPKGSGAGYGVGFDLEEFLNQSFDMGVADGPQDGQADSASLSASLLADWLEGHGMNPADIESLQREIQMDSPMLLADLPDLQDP
6-phosphogluconate dehydrogenase, decarboxylating (Homo sapiens), sequence (P52209 whole entry, looked up): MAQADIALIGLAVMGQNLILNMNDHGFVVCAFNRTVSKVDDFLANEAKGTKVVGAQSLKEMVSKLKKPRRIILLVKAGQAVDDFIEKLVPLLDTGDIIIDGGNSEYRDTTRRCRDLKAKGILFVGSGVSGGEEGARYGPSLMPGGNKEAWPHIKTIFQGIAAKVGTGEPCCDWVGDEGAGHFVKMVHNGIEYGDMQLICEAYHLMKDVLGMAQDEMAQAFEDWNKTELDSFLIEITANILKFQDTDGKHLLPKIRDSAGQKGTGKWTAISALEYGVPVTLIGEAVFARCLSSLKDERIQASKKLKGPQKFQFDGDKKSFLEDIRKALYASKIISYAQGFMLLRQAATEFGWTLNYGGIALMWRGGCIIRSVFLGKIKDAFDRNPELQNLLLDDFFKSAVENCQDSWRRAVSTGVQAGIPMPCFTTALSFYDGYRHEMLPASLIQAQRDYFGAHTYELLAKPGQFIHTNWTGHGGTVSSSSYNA

C[C@@H]1C[C@H]2[C@@H]3CCC4=CC(=O)C=C[C@]4(C)[C@@]3(F)[C@@H](O)C[C@]2(C)[C@@]1(O)C(=O)CO
inactive: remaining NAD [1] 10 nM | luciferase signal [2] 100 AU | z-score [3] 0.135 and 0.555 | log fold change Tl+ flux (F380Y) 0.096 | log fold change Tl+ flux (F380Y/beta1) 0.0534 | log fold change Tl+ flux (F380Y/beta2Delta) -0.01 | log fold change Tl+ flux (F380Y/beta4) -0.000275 | log fold change Tl+ flux [4] 0.0359 | log fold change Tl+ flux (R275C) 0.0247 | log fold change Tl+ flux (R275C/beta1) 0.0605 | log fold change Tl+ flux (R275C/beta2Delta) 0.000117 | log fold change Tl+ flux (R275C/beta4) 0.0627 | log fold change Tl+ flux (R275C/Slo1WT/beta2) 0.0456

C[C@]12C=CC(=O)C=C1CC[C@@H]1[C@@H]2[C@@H](O)C[C@@]2(C)[C@H]1CC[C@]2(O)C(=O)CO
7530 and 6090 and 6580: cell count ([24]; measured here: total cells with miR-34 induction, stronger effect = lower value)
1.73 and 1.43 and 1.29: fold change ([24]; measured here: relative caspase fold change +Dox/-Dox)
-0.0179 and 1.19: z-score ([25]; Rieske KO mouse fibroblast survival, CellTiter-Glo 72 h)
-0.7%: nuclear beta-catenin stimulation ([10]; stimulation, at 2 µM)
8090 and 7780 and 7760: cell count ([24]; measured here: total cells without miR-34 induction)
inactive: survival [5] 15.8 | fluorescence ratio [6] 1.02 | inhibition [7] -1.36% | inhibition [8] 0.29% | fluorescence ratio [9] 0.96 | nuclear beta-catenin stimulation ([10]; at 10 µM) -2.6% | insulin secretion stimulation [11] 1.6% | viability decrease [12] -2.7% | tube area decrease [13] 11.2% | GLP1 secretion stimulation [14] -0.5% | inhibition of viability [15] -3.5% | viability decrease (inhibition) [16] -1.5% | viability decrease (inhibition) [17] -18.8% | inhibition [18] -5.44% | outcome [19] | outcome [20] | outcome [21] | outcome [22] | outcome [23] | fold change ([24]; stronger effect = lower value, cell number ratio, induced over uninduced) 0.93 and 0.783 and 0.847 | z-score ([25]; MELAS cybrid survival, CellTiter-Glo 48 h, stronger effect = higher value) 0.367 and 0.381 | remaining NAD [1] 10 nM | luciferase signal [2] 84 AU | z-score [3] -0.29 and 0.46 | log fold change Tl+ flux (F380Y) 0.0238 | log fold change Tl+ flux (F380Y/beta1) 0.00512 | log fold change Tl+ flux (F380Y/beta2Delta) 0.0411 | log fold change Tl+ flux (F380Y/beta4) 0.023 | log fold change Tl+ flux [4] -0.0308 | log fold change Tl+ flux (R275C) 0.0128 | log fold change Tl+ flux (R275C/beta1) 0.0311 | log fold change Tl+ flux (R275C/beta2Delta) 0.0197 | log fold change Tl+ flux (R275C/beta4) -0.0125 | log fold change Tl+ flux (R275C/Slo1WT/beta2) -0.0471
